Results filed as inconclusive are left out. Activity calls are given as the source filed them. Unless noted, the call rests on the fitted dose curve; in most records, active means well fitted cell-killing curve with a large enough effect in the repeat runs; inconclusive means weak or mixed curves, or effect the other way; inactive means no such curve, though single readings can be large or run the other way.
Tested on: not listed separately
Test: qHTS assay to identify small molecule agonists of the estrogen receptor alpha (ER-alpha) signaling pathway in the presence of an antagonist - cell viability counter screen (AID 1259386);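 further: cells exposed to compounds for 22 h at 37 °C before the viability read; nearly all actives have a fitted effect of over 30% in size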
Settings: VM7Luc4E2 viability, CellTiter-Fluor fluorescence, 22 h; series mostly up to 92.4 µM; activity change, negative = cytotoxicity: at the top concentration
How it was run: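 VM7Luc4E2 cells (endogenous full-length ER-alpha, 4×ERE-luciferase) were held 5 days in phenol red-free medium with 10% charcoal-stripped FBS, plated, then given 10.0nM ICI-182,780 and compounds at 15 concentrations for 22hr at 37C; viability read by CellTiter-Fluor fluorescence.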
On the % scale 0 is the no-effect control and ±100 the full control effect.

Row | SMILES | activity change, negative = cytotoxicity
1 | CCC(C)(C)C | 0.498% (inactive)
2 | C=CCON/C(CCC)=C1\C(=O)CC(C)(C)C(C(=O)OC)=C1O | 1.43% (inactive)
3 | C/C=C/C(=O)CCCC | 7.31% (inactive)
4 | CN1CCN(C(=O)C2CCCCC2)CC1 | 3.76% [at 42.5 µM] (inactive)
5 | CCCOc1ccc(C(=O)OCCN(CC)CC)cc1N | -1.8% [at 42.5 µM] (inactive)
6 | Cc1nnc(C(=O)NC(C)(C)c2nc(C(=O)NCc3ccc(F)cc3)c(O)c(=O)n2C)o1 | 2.93% [at 42.5 µM] (inactive)
7 | COc1cc2nc(N3CCN(C(=O)C4CCCO4)CC3)nc(N)c2cc1OC (stereo not given) | -2.77% [at 42.5 µM] (inactive)
8 | CC(=O)SCC(CC(=O)c1ccc(C)cc1)C(=O)O (stereo not given) | 0.424% [at 42.5 µM] (inactive)
9 | CCc1ncc(C)[nH]1 | 2.5% (inactive)
10 | CCN(CC)CC(=O)Oc1ccc(NC(C)=O)cc1 | 4.84% [at 42.5 µM] (inactive)
11 | CCN1CCN(C(=O)N[C@@H](C(=O)N[C@@H]2C(=O)N3[C@@H]2SC(C)(C)[C@H]3C(=O)O)c2ccccc2)C(=O)C1=O | 3.56% [at 42.5 µM] (inactive)

Target: Progesterone receptor (Homo sapiens) (UniProt P06401)
Sequence (P06401 whole entry, looked up): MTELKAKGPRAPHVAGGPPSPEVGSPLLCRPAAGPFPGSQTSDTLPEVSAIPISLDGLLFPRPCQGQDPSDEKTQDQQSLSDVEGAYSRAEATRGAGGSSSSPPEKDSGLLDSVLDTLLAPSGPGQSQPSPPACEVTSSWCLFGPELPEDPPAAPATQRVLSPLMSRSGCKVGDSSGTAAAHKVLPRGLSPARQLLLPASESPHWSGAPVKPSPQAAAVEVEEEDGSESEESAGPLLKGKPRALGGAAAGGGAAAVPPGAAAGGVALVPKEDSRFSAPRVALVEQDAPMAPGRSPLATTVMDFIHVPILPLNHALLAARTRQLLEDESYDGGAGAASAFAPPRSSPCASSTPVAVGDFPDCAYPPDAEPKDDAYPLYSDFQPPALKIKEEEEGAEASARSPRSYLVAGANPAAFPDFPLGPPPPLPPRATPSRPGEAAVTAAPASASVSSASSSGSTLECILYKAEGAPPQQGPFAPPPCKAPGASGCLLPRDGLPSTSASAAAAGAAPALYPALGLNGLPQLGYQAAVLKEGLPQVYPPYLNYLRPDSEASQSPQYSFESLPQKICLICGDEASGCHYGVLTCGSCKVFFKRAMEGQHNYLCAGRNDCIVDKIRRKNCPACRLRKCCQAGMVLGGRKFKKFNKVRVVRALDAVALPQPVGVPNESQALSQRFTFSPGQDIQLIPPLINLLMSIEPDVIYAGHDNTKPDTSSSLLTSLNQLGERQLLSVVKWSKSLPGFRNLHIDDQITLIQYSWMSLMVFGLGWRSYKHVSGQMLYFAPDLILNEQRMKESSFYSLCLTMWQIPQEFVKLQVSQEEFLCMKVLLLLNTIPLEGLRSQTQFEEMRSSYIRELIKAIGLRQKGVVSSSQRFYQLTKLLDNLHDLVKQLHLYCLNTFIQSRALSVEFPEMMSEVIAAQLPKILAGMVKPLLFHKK
Test: qHTS assay to identify small molecule agonists of the progesterone receptor (PR) signaling pathway (AID 1346784; calls by dose curve; further: nearly all actives have a fitted effect of over 30% in size)
Settings: PR-UAS-bla HEK293T, beta-lactamase FRET ratio, 16 h; series mostly up to 92.4 µM; activation: at the top concentration
How it was run: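 Beta-lactamase reporter read-out: after 16 hr compound treatment at 37C and a further 2 hr at room temperature with LiveBLAzer B/G FRET substrate, fluorescence was measured in PR-UAS-bla HEK 293T cells grown in 2% charcoal-stripped serum.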

Row | SMILES | activation
12 | CCCCCCCCCCCCCCCC(=O)OC | -3.12% [at 19 µM] (inactive)
13 | N[C@H]1C(O)O[C@H](CO)[C@@H](O)[C@@H]1O (stereo not given in full) | 0.104% [at 42.5 µM] (inactive)
14 | C=COCCCCO | 0.192% (inactive)
15 | COC(=O)c1ccc(C(=O)O)cc1 | -0.213% (inactive)
16 | COC(=O)c1cc(Cl)c(NC(C)=O)cc1OC | -2.81% [at 42.5 µM] (inactive)
17 | COC(=O)/C=C(\C)CCC=C(C)C | 0.513% (inactive)
18 | CCO[Si](CC(C)C)(OCC)OCC | 7.75% (inactive)
19 | CC(C)C(C)C | -0.173% (inactive)
20 | CCOC(=O)CN1CCCC1=O | -2.66% [at 42.5 µM] (inactive)
21 | CC[N+](C)(CC)CC | -0.147% (inactive)
22 | BrCCOc1ccccc1 | 15.4% (inactive)
23 | O=S(=O)(O)c1cc(I)c(O)c2ncccc12 | 0.438% [at 42.5 µM] (inactive)
24 | Clc1cc(Cl)c(Cl)c(Cl)c1Cl | 0.586% (inactive)
25 | COc1ccc(Cl)cc1C | 0.501% (inactive)
26 | O=Cc1ccccc1S(=O)(=O)O | -3.35% (inactive)
27 | CC(C)(C)c1ccc(C(=O)CCCCl)cc1 | -0.184% [at 42.5 µM] (inactive)
28 | O=C(O)Cc1c(Cl)ccc(Cl)c1Cl | -2.75% (inactive)
29 | CC(C)(C)NCC(O)COc1cccc2c1CCC(=O)N2 (stereo not given) | -0.0081% [at 42.5 µM] (inactive)
30 | CCC(C)(C)C | 0.284% (inactive)
31 | C=CCON/C(CCC)=C1\C(=O)CC(C)(C)C(C(=O)OC)=C1O | -1.91% (inactive)
32 | C/C=C/C(=O)CCCC | -1.41% (inactive)
33 | CN1CCN(C(=O)C2CCCCC2)CC1 | 0% [at 42.5 µM] (inactive)
34 | CCCOc1ccc(C(=O)OCCN(CC)CC)cc1N | -0.781% [at 42.5 µM] (inactive)
35 | Cc1nnc(C(=O)NC(C)(C)c2nc(C(=O)NCc3ccc(F)cc3)c(O)c(=O)n2C)o1 | -0.467% [at 42.5 µM] (inactive)
36 | CC(=O)SCC(CC(=O)c1ccc(C)cc1)C(=O)O (stereo not given) | -1.52% [at 42.5 µM] (inactive)
37 | CCN(CC)CC(=O)Oc1ccc(NC(C)=O)cc1 | -0.507% [at 42.5 µM] (inactive)

Target: Progesterone receptor (Homo sapiens) (UniProt P06401)
Test: qHTS assay to identify small molecule antagonists of the progesterone receptor (PR) signaling pathway (AID 1346795; active means well fitted inhibition curve with a large enough effect in the signal ratio in the repeat runs, not every such curve was filed as active; the % refers to the signal ratio)
Settings: PR-UAS-bla HEK293T, beta-lactamase FRET ratio, 16 h; series mostly up to 92.4 µM; activity change, negative = inhibition: at the top concentration
How it was run: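 Read-out is fluorescence from the LiveBLAzer B/G FRET substrate, cleaved by a UAS-controlled beta-lactamase in PR-UAS-bla HEK293T cells after 16 hr exposure to compound plus 1 nM promegestone (final), followed by 2 hr at room temperature.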

Row | SMILES | activity change, negative = inhibition
38 | CCCCCCCCCCCCCCCC(=O)OC | 0.526% [at 18.9 µM] (inactive)
39 | N[C@H]1C(O)O[C@H](CO)[C@@H](O)[C@@H]1O (stereo not given in full) | 6.01% [at 42.5 µM] (inactive)
40 | C=COCCCCO | -0.475% (inactive)
41 | COC(=O)c1cc(Cl)c(NC(C)=O)cc1OC | -18.7% [at 42.5 µM] (inactive)
42 | COC(=O)/C=C(\C)CCC=C(C)C | 5.48% (inactive)
43 | CC(C)C(C)C | 0.904% (inactive)
44 | CC1(C)S[C@@H]2[C@H](NC(=O)Cc3ccccc3)C(=O)N2[C@H]1C(=O)O (tested in a mixture with another compound) | 1.31% [at 42.5 µM] (inactive)
45 | CCOC(=O)CN1CCCC1=O | 6.2% [at 42.5 µM] (inactive)
46 | BrCCOc1ccccc1 | -3.12% (inactive)
47 | CCCCC(CC)COC(=O)CC#N (stereo not given) | 6.72% (inactive)
48 | Cc1ccc2cccnc2c1 | 10.6% (inactive)
49 | O=S(=O)(O)c1cc(I)c(O)c2ncccc12 | -0.671% [at 42.5 µM] (inactive)
50 | CCCCC(O)/C=C(C)/C=C/C=C/C(=O)N1CCCC1=O (stereo not given) | 8.66% [at 42.5 µM] (inactive)
51 | Clc1cc(Cl)c(Cl)c(Cl)c1Cl | 6.55% (inactive)
52 | CC(C)OCCO | 12.3% (inactive)
53 | COc1ccc(Cl)cc1C | 13.2% (inactive)
54 | O=Cc1ccccc1S(=O)(=O)O | 10.1% (inactive)
55 | O=c1[nH]c(=O)c2cn[nH]c2[nH]1 | 4.95% (inactive)
56 | O=C(O)Cc1c(Cl)ccc(Cl)c1Cl | 15.7% (inactive)
57 | CC(C)(C)NCC(O)COc1cccc2c1CCC(=O)N2 (stereo not given) | 0.387% [at 42.5 µM] (inactive)
58 | CCC(C)(C)C | 0.0974% (inactive)
59 | C=CCON/C(CCC)=C1\C(=O)CC(C)(C)C(C(=O)OC)=C1O | 14.9% (inactive)
60 | C/C=C/C(=O)CCCC | 0.206% (inactive)
61 | CN1CCN(C(=O)C2CCCCC2)CC1 | 13.4% [at 42.5 µM] (inactive)
62 | CC(=O)SCC(CC(=O)c1ccc(C)cc1)C(=O)O (stereo not given) | 1.37% [at 42.5 µM] (inactive)
63 | CCc1ncc(C)[nH]1 | 9.25% (inactive)
64 | CCN(CC)CC(=O)Oc1ccc(NC(C)=O)cc1 | 8.05% [at 42.5 µM] (inactive)
65 | CCN1CCN(C(=O)N[C@@H](C(=O)N[C@@H]2C(=O)N3[C@@H]2SC(C)(C)[C@H]3C(=O)O)c2ccccc2)C(=O)C1=O | 0.386% [at 42.5 µM] (inactive)

Tested on: not listed separately
Test: qHTS assay to identify small molecule antagonists of the progesterone receptor (PR) signaling pathway - cell viability counter screen (AID 1346798);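 further: HEK293T PR-UAS-bla cells stimulated with the agonist R5020; nearly all actives have a fitted effect of over 50% in size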
Settings: PR-UAS-bla HEK293T viability, CellTiter-Glo luminescence, 16 h; series mostly up to 92.4 µM; activity change, negative = cytotoxicity: at the top concentration
How it was run: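 HEK293T PR-UAS-bla, 2% charcoal-stripped FBS; 4 hr pre-plate; cpd + R5020, 16 h 37C; LiveBLAzer read first; then CellTiter-Glo 30 min RT, luminescence.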

Row | SMILES | activity change, negative = cytotoxicity
66 | CCCCCCCCCCCCCCCC(=O)OC | 20% [at 18.9 µM] (inactive)
67 | C=C(C)C(=O)OCCOC1CC2CC1C1C=CCC21 (stereo not given) | -3.8% (inactive)
68 | C=COCCCCO | 9.05% (inactive)
69 | CC(C)C(C)C | -0.775% (inactive)
70 | CC1(C)S[C@@H]2[C@H](NC(=O)Cc3ccccc3)C(=O)N2[C@H]1C(=O)O (tested in a mixture with another compound) | -5.52% [at 42.5 µM] (inactive)
71 | CCOC(=O)CN1CCCC1=O | 0.697% [at 42.5 µM] (inactive)
72 | CC[N+](C)(CC)CC | -7.13% (inactive)
73 | BrCCOc1ccccc1 | 8.9% (inactive)
74 | Cc1ccc2cccnc2c1 | 0.763% (inactive)
75 | CCCCCCCCCCCCCCCCN(C)C | -0.0264% [at 8.39 µM] (inactive)
76 | O=S(=O)(O)c1cc(I)c(O)c2ncccc12 | -9.07% [at 42.5 µM] (inactive)
77 | CCC(C)c1nccnc1OC (stereo not given) | 18.4% (inactive)
78 | CCCCC(O)/C=C(C)/C=C/C=C/C(=O)N1CCCC1=O (stereo not given) | 9.12% [at 42.5 µM] (inactive)
79 | Clc1cc(Cl)c(Cl)c(Cl)c1Cl | -9.77% (inactive)
80 | CC(C)OCCO | -1.1% (inactive)
81 | COc1ccc(Cl)cc1C | -2.53% (inactive)
82 | O=Cc1ccccc1S(=O)(=O)O | 0.438% (inactive)
83 | O=c1[nH]c(=O)c2cn[nH]c2[nH]1 | 12.5% (inactive)
84 | CC(C)(C)c1ccc(C(=O)CCCCl)cc1 | -7.08% [at 42.5 µM] (inactive)
85 | O=C(O)Cc1c(Cl)ccc(Cl)c1Cl | 6.14% (inactive)
86 | CC(C)(C)NCC(O)COc1cccc2c1CCC(=O)N2 (stereo not given) | 11.6% [at 42.5 µM] (inactive)
87 | CCC(C)(C)C | -1.51% (inactive)
88 | C=CCON/C(CCC)=C1\C(=O)CC(C)(C)C(C(=O)OC)=C1O | -5.46% (inactive)
89 | CN1CCN(C(=O)C2CCCCC2)CC1 | -1.41% [at 42.5 µM] (inactive)
90 | Cc1nnc(C(=O)NC(C)(C)c2nc(C(=O)NCc3ccc(F)cc3)c(O)c(=O)n2C)o1 | 4.42% [at 42.5 µM] (inactive)
91 | COc1cc2nc(N3CCN(C(=O)C4CCCO4)CC3)nc(N)c2cc1OC (stereo not given) | -8.36% [at 42.5 µM] (inactive)
92 | CC(=O)SCC(CC(=O)c1ccc(C)cc1)C(=O)O (stereo not given) | 4.47% [at 42.5 µM] (inactive)
93 | CCc1ncc(C)[nH]1 | 4.68% (inactive)
94 | CCN(CC)CC(=O)Oc1ccc(NC(C)=O)cc1 | 1.1% [at 42.5 µM] (inactive)
95 | CCN1CCN(C(=O)N[C@@H](C(=O)N[C@@H]2C(=O)N3[C@@H]2SC(C)(C)[C@H]3C(=O)O)c2ccccc2)C(=O)C1=O | 11.9% [at 42.5 µM] (inactive)
